# Article PMC7862700, “An all-to-all approach to the identification of sequence-specific readers for epigenetic DNA modifications on cytosine”
# What was measured:
# Assay in all cases: DAPPL (digital affinity profiling via proximity ligation, sequencing); 10 mM Tris-HCl pH 7.5, 50 mM NaCl, 1 mM DTT, 4% glycerol, room temperature, 30 min; GST-TFs on glutathione beads, 16-mer random dsDNA library, 0.1% formaldehyde crosslink after washing; high values mean tight binding
# FEV = biological target: T1, FEV (Homo sapiens, UniProt Q99581 1-238); conditions: protein: recombinant; tags: N-terminal GST; dsDNA, one strand shown
# T1 sequence: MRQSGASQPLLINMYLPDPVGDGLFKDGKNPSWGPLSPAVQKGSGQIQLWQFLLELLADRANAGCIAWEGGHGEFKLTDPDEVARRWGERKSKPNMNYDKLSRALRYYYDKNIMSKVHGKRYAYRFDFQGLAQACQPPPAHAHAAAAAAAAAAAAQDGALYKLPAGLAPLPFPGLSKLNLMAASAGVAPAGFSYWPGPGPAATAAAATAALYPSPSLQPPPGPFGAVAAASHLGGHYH
# Method in brief: (§1)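 Binding signal is given per hexamer as its read frequency for a factor divided by its frequency in the tag-only sample. GST-fused human transcription factors were expressed in yeast, captured on glutathione beads, barcoded with DNA and pooled with that sample, then incubated with 200 nmole of a 16-mer random double-stranded DNA library in Tris/NaCl/DTT/glycerol buffer for 30 min at room temperature. The pools were then washed, crosslinked, proximity-ligated, amplified by PCR and sequenced on an Illumina NextSeq500.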
# ETV5 = ETV5 (Homo sapiens, UniProt P41161 1-510); conditions: protein: recombinant; tags: N-terminal GST; dsDNA, one strand shown
# Chain of ETV5 (P41161 whole entry): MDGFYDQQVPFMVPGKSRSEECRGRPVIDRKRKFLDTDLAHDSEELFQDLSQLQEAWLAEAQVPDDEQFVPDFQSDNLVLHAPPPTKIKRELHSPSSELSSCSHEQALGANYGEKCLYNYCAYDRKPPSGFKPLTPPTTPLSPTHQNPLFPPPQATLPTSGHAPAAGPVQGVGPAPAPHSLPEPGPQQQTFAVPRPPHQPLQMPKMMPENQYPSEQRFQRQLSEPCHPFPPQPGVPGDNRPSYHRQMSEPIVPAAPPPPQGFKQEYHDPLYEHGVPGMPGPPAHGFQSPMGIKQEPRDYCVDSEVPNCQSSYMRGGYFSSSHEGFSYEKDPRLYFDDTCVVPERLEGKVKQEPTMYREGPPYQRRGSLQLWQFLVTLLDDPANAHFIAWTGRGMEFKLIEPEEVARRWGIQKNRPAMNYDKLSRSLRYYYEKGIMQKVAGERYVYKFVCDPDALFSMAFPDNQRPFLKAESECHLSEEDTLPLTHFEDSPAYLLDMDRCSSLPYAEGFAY
# Method in brief: as §1
# HSF1 = HSF1 (Homo sapiens, UniProt Q00613 1-529); conditions: protein: recombinant; tags: N-terminal GST; chain copies: 3; dsDNA, one strand shown
# Chain of HSF1 (Q00613 whole entry): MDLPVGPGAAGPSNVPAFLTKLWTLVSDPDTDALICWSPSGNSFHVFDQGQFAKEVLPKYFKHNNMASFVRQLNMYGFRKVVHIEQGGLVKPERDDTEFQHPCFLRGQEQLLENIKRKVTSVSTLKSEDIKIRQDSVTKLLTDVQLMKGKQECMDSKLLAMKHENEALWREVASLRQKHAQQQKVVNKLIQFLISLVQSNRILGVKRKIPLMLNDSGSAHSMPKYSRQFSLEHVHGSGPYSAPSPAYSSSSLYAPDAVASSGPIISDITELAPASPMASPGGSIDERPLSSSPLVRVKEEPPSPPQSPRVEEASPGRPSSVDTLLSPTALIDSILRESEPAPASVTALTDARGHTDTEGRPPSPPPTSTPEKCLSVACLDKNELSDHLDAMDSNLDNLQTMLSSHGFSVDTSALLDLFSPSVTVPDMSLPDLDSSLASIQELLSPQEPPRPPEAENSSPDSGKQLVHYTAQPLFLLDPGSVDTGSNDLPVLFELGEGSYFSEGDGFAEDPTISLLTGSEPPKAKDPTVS
# Method in brief: as §1
# SPIC = biological target: T2, SPIC (Homo sapiens, UniProt Q8N5J4 1-248); conditions: protein: recombinant; tags: N-terminal GST; dsDNA, one strand shown
# T2 sequence: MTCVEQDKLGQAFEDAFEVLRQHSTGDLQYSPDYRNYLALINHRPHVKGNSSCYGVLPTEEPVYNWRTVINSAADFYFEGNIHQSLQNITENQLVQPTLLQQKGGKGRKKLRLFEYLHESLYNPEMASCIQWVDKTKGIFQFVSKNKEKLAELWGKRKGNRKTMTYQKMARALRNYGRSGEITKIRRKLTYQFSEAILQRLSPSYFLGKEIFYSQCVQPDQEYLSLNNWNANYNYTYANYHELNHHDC
# Method in brief: as §1
# ELF4 = ELF4 (Homo sapiens, UniProt Q99607 1-663); conditions: protein: recombinant; tags: N-terminal GST; dsDNA, one strand shown
# Chain of ELF4 (Q99607 whole entry): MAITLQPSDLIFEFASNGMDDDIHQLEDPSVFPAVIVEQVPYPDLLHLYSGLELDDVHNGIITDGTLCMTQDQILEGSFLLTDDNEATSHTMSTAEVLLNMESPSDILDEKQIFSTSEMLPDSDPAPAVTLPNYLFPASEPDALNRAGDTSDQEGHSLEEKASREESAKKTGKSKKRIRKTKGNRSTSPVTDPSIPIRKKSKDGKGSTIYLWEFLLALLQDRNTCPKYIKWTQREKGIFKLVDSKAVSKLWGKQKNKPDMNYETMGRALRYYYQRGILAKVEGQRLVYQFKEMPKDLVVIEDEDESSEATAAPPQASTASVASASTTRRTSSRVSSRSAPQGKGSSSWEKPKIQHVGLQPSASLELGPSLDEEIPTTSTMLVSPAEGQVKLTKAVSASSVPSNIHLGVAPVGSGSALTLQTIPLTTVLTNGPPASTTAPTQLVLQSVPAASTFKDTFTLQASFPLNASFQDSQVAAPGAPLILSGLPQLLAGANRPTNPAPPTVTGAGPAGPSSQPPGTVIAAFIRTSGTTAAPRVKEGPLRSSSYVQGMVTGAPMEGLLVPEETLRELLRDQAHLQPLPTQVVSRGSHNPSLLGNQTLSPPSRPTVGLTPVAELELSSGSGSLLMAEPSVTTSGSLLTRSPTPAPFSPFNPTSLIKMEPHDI
# Method in brief: as §1
# ELK4 = biological target: T3, ELK4 (Homo sapiens, UniProt P28324-2 1-405); conditions: protein: recombinant; tags: N-terminal GST; dsDNA, one strand shown
# T3 sequence: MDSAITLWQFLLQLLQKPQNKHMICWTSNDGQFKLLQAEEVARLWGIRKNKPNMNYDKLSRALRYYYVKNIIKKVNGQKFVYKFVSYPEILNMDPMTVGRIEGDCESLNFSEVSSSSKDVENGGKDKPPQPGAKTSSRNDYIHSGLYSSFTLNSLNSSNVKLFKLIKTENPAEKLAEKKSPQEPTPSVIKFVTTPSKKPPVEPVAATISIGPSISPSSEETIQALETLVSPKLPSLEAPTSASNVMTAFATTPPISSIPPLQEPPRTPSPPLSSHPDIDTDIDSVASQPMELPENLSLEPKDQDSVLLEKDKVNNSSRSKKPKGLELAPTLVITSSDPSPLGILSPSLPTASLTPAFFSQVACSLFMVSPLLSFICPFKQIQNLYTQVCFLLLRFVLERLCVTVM
# Method in brief: as §1
# ETV2 = biological target: T4, ETV2 (Homo sapiens, UniProt O00321 1-342); conditions: protein: recombinant; tags: N-terminal GST; dsDNA, one strand shown
# T4 sequence: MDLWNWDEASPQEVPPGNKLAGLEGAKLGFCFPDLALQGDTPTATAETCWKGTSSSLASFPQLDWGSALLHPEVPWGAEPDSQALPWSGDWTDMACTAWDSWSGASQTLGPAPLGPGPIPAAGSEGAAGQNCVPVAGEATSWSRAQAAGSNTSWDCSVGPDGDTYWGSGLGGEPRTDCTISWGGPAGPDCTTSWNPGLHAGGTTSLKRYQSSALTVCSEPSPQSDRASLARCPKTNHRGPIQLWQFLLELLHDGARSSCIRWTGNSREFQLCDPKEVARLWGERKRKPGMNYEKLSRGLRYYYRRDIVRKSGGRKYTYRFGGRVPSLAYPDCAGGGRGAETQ
# Method in brief: as §1
# ELF3 = biological target: T5, ELF3 (Homo sapiens, UniProt P78545 1-371); conditions: protein: recombinant; tags: N-terminal GST; dsDNA, one strand shown
# T5 sequence: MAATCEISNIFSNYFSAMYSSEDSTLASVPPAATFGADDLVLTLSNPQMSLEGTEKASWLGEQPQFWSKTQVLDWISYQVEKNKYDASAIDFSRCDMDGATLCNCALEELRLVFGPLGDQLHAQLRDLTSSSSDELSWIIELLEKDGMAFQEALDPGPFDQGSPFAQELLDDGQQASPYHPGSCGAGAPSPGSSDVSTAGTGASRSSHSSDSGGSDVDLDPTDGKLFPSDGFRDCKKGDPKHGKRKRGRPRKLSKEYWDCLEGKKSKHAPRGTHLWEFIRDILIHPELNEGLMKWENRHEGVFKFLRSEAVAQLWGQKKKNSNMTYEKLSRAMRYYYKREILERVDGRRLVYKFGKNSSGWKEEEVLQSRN
# Method in brief: as §1
# CRX = CRX (Homo sapiens, UniProt O43186 1-299); conditions: protein: recombinant; tags: N-terminal GST; dsDNA, one strand shown
# Chain of CRX (O43186 whole entry): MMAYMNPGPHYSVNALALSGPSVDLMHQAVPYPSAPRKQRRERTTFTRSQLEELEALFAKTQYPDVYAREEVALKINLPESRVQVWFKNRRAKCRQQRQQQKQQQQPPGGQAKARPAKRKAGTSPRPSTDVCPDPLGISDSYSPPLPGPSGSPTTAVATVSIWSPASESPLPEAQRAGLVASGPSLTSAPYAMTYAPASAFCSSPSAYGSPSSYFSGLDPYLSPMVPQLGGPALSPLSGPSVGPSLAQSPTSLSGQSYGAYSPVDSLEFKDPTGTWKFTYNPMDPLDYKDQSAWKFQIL
# Method in brief: as §1
# ETV1 = ETV1 (Homo sapiens, UniProt P50549 1-477); conditions: protein: recombinant; tags: N-terminal GST; dsDNA, one strand shown
# Chain of ETV1 (P50549 whole entry): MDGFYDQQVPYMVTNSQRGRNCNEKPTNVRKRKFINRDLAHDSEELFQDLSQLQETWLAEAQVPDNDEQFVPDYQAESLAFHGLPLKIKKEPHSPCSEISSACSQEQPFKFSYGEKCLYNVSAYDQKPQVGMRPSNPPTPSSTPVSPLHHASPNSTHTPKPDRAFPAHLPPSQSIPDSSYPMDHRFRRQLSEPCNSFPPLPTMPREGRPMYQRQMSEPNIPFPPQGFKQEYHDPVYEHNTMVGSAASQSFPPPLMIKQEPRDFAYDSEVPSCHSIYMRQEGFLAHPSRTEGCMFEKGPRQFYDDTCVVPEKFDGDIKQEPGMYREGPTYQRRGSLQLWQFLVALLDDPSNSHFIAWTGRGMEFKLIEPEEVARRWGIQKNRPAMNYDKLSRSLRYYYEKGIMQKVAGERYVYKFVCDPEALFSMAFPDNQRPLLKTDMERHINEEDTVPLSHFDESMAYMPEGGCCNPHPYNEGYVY
# Method in brief: as §1
# ERF = biological target: T6, ERF (Homo sapiens, UniProt P50548 1-548); conditions: protein: recombinant; tags: N-terminal GST; dsDNA, one strand shown
# T6 sequence: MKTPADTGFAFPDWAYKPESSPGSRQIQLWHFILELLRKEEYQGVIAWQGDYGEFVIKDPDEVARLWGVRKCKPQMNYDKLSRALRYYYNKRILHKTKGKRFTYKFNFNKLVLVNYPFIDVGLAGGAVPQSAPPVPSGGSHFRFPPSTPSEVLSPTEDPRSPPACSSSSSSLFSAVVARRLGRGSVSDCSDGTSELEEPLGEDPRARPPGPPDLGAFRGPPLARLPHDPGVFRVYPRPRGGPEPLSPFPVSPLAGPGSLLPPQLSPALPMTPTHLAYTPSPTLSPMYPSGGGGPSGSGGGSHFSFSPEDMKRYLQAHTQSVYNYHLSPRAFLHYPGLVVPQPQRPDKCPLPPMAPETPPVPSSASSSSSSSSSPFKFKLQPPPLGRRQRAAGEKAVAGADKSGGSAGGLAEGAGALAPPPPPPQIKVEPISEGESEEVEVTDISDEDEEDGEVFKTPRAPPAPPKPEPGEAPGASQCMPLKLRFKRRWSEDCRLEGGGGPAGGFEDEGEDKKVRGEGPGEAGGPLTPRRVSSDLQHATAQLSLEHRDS
# Method in brief: as §1
# ETV3L = biological target: T7, ETV3L (Homo sapiens, UniProt Q6ZN32 1-361); conditions: protein: recombinant; tags: N-terminal GST; dsDNA, one strand shown
# T7 sequence: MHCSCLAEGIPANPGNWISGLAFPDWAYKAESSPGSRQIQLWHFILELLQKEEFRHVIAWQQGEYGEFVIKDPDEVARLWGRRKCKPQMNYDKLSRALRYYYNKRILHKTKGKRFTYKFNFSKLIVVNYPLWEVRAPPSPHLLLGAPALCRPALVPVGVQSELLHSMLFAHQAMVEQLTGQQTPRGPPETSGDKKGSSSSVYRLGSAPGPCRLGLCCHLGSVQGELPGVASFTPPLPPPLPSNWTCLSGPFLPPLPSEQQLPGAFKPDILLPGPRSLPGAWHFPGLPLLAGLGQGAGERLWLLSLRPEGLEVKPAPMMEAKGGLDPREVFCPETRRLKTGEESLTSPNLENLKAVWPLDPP
# Method in brief: as §1
# ETS2 = biological target: T8, ETS2 (Homo sapiens, UniProt P15036 1-469); conditions: protein: recombinant; tags: N-terminal GST; dsDNA, one strand shown
# T8 sequence: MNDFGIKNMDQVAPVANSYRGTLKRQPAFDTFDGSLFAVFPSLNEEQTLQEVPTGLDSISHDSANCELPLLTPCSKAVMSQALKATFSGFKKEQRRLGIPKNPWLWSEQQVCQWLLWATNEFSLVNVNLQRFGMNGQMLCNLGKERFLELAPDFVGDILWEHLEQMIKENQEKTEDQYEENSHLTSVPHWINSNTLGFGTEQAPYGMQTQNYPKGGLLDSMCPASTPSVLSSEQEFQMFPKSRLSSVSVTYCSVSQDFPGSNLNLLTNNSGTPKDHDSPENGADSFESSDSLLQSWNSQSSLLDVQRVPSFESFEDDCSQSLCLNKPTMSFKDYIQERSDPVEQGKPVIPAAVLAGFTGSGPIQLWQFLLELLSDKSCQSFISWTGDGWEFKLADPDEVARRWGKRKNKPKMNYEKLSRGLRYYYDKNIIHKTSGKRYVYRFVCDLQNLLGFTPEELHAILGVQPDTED
# Method in brief: as §1
# SPDEF = biological target: T9, SPDEF (Homo sapiens, UniProt O95238 1-335); conditions: protein: recombinant; tags: N-terminal GST; dsDNA, one strand shown
# T9 sequence: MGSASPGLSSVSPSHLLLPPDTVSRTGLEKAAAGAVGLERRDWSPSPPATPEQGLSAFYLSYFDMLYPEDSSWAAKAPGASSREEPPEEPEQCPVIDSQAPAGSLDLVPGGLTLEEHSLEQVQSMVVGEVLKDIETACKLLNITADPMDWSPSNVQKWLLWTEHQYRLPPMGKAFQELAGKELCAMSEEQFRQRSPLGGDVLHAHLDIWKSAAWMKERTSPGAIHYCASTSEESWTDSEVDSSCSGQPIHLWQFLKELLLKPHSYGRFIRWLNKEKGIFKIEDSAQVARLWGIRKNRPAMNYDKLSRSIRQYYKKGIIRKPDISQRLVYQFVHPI
# Method in brief: as §1
# ETV7 = biological target: T10, ETV7 (Homo sapiens, UniProt Q9Y603 1-341); conditions: protein: recombinant; tags: N-terminal GST; dsDNA, one strand shown
# T10 sequence: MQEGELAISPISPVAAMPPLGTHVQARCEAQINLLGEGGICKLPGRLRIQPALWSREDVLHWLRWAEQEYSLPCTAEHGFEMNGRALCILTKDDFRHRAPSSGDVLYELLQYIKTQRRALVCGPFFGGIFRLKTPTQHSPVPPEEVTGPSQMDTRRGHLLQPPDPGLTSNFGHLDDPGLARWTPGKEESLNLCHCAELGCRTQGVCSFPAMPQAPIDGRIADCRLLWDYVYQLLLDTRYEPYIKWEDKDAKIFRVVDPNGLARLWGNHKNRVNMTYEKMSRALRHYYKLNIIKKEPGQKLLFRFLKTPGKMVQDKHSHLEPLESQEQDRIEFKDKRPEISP
# Method in brief: as §1
# ELF5 = biological target: T11, ELF5 (Homo sapiens, UniProt Q9UKW6-2 1-255); conditions: protein: recombinant; tags: N-terminal GST; dsDNA, one strand shown
# T11 sequence: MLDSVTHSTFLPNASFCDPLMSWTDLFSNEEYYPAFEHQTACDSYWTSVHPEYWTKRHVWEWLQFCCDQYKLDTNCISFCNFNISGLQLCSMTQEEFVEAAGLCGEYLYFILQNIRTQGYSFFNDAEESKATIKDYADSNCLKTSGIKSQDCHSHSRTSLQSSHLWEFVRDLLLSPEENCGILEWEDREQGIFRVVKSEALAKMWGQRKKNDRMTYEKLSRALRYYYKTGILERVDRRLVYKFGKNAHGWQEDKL
# Method in brief: as §1
# ETV3 = biological target: T12, ETV3 (Homo sapiens, UniProt P41162-2 1-143); conditions: protein: recombinant; tags: N-terminal GST; dsDNA, one strand shown
# T12 sequence: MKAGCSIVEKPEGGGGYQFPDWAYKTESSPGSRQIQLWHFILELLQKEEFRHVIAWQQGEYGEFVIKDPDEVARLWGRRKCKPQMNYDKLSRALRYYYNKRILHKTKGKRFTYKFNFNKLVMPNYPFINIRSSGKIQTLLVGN
# Method in brief: as §1
# ETV6 = ETV6 (Homo sapiens, UniProt P41212 1-452); conditions: protein: recombinant; tags: N-terminal GST; dsDNA, one strand shown
# Chain of ETV6 (P41212 whole entry): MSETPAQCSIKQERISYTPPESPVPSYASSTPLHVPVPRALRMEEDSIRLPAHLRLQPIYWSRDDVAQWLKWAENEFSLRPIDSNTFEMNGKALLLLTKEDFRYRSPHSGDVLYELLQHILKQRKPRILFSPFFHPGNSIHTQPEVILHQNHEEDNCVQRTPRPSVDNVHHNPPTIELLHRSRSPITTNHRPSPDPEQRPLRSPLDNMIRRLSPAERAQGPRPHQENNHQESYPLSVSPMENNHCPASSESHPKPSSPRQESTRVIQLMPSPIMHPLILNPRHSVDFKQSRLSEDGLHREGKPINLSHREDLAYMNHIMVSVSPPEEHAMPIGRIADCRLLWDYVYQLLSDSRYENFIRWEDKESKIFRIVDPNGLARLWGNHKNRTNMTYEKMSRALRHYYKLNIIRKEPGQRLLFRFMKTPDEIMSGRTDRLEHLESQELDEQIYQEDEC
# Method in brief: as §1
sequence,measurement,setting,value
TTACCG,binding signal,FEV,"1.26 fold enrichment (6-mer frequency, TF over GST control)"
same,binding signal,ETV5,"1.23 fold enrichment (6-mer frequency, TF over GST control)"
same,binding signal,HSF1,"1.25 fold enrichment (6-mer frequency, TF over GST control)"
same,binding signal,SPIC,"1.16 fold enrichment (6-mer frequency, TF over GST control)"
same,binding signal,ELF4,"1.13 fold enrichment (6-mer frequency, TF over GST control)"
same,binding signal,ELK4,"1.16 fold enrichment (6-mer frequency, TF over GST control)"
same,binding signal,ETV2,"1.12 fold enrichment (6-mer frequency, TF over GST control)"
same,binding signal,ELF3,"1.2 fold enrichment (6-mer frequency, TF over GST control)"
same,binding signal,CRX,"1.74 fold enrichment (6-mer frequency, TF over GST control)"
same,binding signal,ETV1,"1.14 fold enrichment (6-mer frequency, TF over GST control)"
same,binding signal,ERF,"1.05 fold enrichment (6-mer frequency, TF over GST control)"
same,binding signal,ETV3L,"1.03 fold enrichment (6-mer frequency, TF over GST control)"
same,binding signal,ETS2,"1.19 fold enrichment (6-mer frequency, TF over GST control)"
same,binding signal,SPDEF,"1.21 fold enrichment (6-mer frequency, TF over GST control)"
same,binding signal,ETV7,"1.17 fold enrichment (6-mer frequency, TF over GST control)"
same,binding signal,ELF5,"1.3 fold enrichment (6-mer frequency, TF over GST control)"
same,binding signal,ETV3,"1.23 fold enrichment (6-mer frequency, TF over GST control)"
same,binding signal,ETV6,"1.25 fold enrichment (6-mer frequency, TF over GST control)"
